Screening data: PubChem, several laboratories
Hits are enriched below; roughly 1.9% of the tested compounds scored in any of these assays.
eIF4H FP inh: inhibitors of RNA binding by human eIF4H. Q15056. eIF4H fluorescence polarization binding assay. inhibition, % at 35 µM. 290,000 tested, 0.94% active. AID 2012;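 further: calls also rest on retests at 20 µM and on dose response follow-up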
PERK inhibitor: human PERK inhibition, primary cell-based screen; Q9NZJ5; CHO PERK-DD fusion, SEAP luminescence translation reporter; inhibition, % at 5.6 µM; 220,000 tested, 0.17% active;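 active means inhibition above the mean inhibition of all tested compounds plus 3 SD, set separately per screening campaign, cut at about 2.9% in these data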;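 further: PERK kinase domain activated by AP20187 dimerizer at 100 nM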
GRK2 inh: blocks RNA aptamer binding to human GRK2; P25098; bead flow cytometry, FAM-aptamer displacement from GRK2; inhibition of aptamer binding, % at 10 µM; 330,000 tested, 0.59% active;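 active means inhibition of aptamer binding above 40%, roughly 3 SD of noise, on plates passing a quality check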;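 further: median bead fluorescence of bound FAM aptamer so fluorescent compounds give negative values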
PABP polyA inh: PABP-poly(A) binding inhibition | PABP-poly(A) RNA binding, fluorescence polarization | inhibition, % at 35 µM | 290,000 tested, 1% active;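 further: calls also rest on retests at 20 µM and on dose response follow-up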
PABP1 MLLE inh: blocks PAM2 peptide binding to the PABP1 MLLE domain; P11940; GST-MLLE / FITC-PAM2 fluorescence polarization; inhibition, % at 20 µM; 360,000 tested, 0.36% active; AID 588489; in the data active means inhibition above about 35%, passing the limit was not always enough
A number is an active result; – = inactive; ? = inconclusive; · = not tested or not shown; + = active, no number. Unless noted, how the calls were made is not given here.

SMILES | eIF4H FP inh | PERK inhibitor | GRK2 inh | PABP polyA inh | PABP1 MLLE inh
c1cncc(-c2nc3cc(Cc4ccc5oc(-c6cccnc6)nc5c4)ccc3o2)c1 | – | · | · | – | ·
CCOC(=O)N1CCN(c2nc3ccccc3nc2C(C#N)S(=O)(=O)c2ccc(C)cc2)CC1 (stereo not given) | 121.5 | – | – | 118.4 | –
CCCCc1ccc(NC(=O)CC(C)(C)C)cc1 | 98 | – | – | + | –
O=C(c1ccco1)N1CCc2[nH]nc(-c3ccccc3)c2C1 | – | · | – | – | –
c1ccc(C[C@H]2CNCCN2CC2(c3ccccc3)CC2)cc1 | · | · | – | · | –
COc1ccccc1OCCC(=O)Nc1cccc(S(=O)(=O)N2CCCCC2)c1 | – | – | – | – | –
COc1ccc(C2CC(=O)N3CN(c4ccccc4F)CSC3=C2C#N)cc1OC (stereo not given) | – | – | – | – | –
COc1cc(NC(=O)c2ccc3c(SCC(=O)O)c4c(nc3c2)CCCC4)cc(OC)c1OC | – | – | – | – | –
Cc1cccc(C)c1NC(=O)CSc1nnc(C2CCCCC2)o1 | – | · | – | – | –
O=C(NC(=S)Nc1ccc(-c2nc3ncccc3o2)cc1)c1ccccc1F | – | – | – | – | –
CCOC(=O)C1(CC2CC2)CCN(Cc2cc(Cl)c(O)c(OC)c2)CC1 | – | – | – | – | –
CCN(CC)CCNc1nc2c(c(=O)[nH]c(=O)n2C)n1CC(O)COc1ccc(Cl)cc1Cl (stereo not given) | – | – | – | – | –
CCOc1ccccc1-n1nnnc1SCC(=O)NC(=O)NCc1ccco1 | 60.7 | – | – | 23.1 | –
NC(=O)CSc1nc2scc(-c3ccco3)c2c(=O)n1-c1ccccc1 | 67 | – | – | 51 | –
CC(=O)Nc1ccc(-c2ccnc3c2CC(C)(C(=O)Nc2ccc4c(c2)OCO4)O3)cc1 (stereo not given) | · | · | · | · | –
CCN(CC)c1ccc2nc3ccc(N)cc3[n+](-c3ccccc3)c2c1 | · | · | · | · | –
CCOC(=O)C1CCCN(C(=O)CN2C(=O)/C(=C/c3ccc(OC)cc3)Oc3ccccc32)C1 (stereo not given) | – | – | – | – | –
CCOC(=O)CSc1nc2c(sc(=S)n2-c2ccccc2OC)c(=O)n1Cc1ccco1 | – | – | – | – | 38.2
Cc1cc(/C=c2\sc3nc4ccccc4n3c2=O)c(C)n1-c1ccc(C(=O)O)cc1 | – | – | · | 0.7 | –
COc1cccc(CN(C)C(=O)c2ccc3nccnc3c2)c1 | 87.8 | – | – | 89.6 | –
COc1cc2c(cc1OC)CN(C(=O)CSc1ccccc1C)CC2 | · | · | – | · | 45.5
COc1ccc(C(=O)Nc2cccc(-c3ccc(N4CCOCC4)nn3)c2)cc1OC | · | · | – | · | –
Cc1ccc(S(=O)(=O)N2CCOCC2)cc1C(=O)N1C(=O)c2cccc(N)c2C1=O | 57 | – | – | 71 | –
COc1ccc(S(=O)(=O)Nc2ccccc2N2CCOCC2)cc1OC | · | · | – | · | –
N#C/C(=C\c1ccc(-c2cccc(Cl)c2)o1)C(=O)Nc1cccc2cccnc12 | 81.7 | – | – | 85.5 | –
SMILES | eIF4H FP inh | PERK inhibitor | GRK2 inh | PABP polyA inh | PABP1 MLLE inh
CN(C)c1ccc2nc3ccc(=O)cc-3sc2c1 | · | · | · | · | –
CC(C)(C)c1ccc(Nc2n[nH]c3ccccc23)cc1 | · | · | · | · | –
Cc1ccc(N2C(=O)CC(Sc3cccs3)C2=O)cc1 (stereo not given) | – | – | – | – | –
C#CCOCCOCCOCCNc1nc(N2CCN(C(=O)[C@H](CCCCN)n3cc(CC(C)O)nn3)CC2)nc(N2CCN(C(=O)[C@H](Cc3ccc(O)cc3)n3cc(CCO)nn3)CC2)n1 (stereo not given in full) | · | · | · | · | –
CCCc1c(C(=O)N/N=C/c2cccc(OCc3ccc(F)cc3)c2)nnn1-c1nonc1N | – | · | – | – | –
CCc1ccc(NC(=O)N(CCCOC(C)C)C2CCN(C(C)=O)CC2)cc1 | – | – | – | – | –
CC1=NN(c2ccccc2)C(=O)C1C(=O)c1ccccc1 (stereo not given) | – | – | – | – | –
CCn1cc(C(=O)N2CC(C)CC(C)C2)c(=O)c2cc(S(=O)(=O)N(C)C)ccc21 (stereo not given) | – | – | – | – | –
CCN(C(=O)COC(=O)/C=C/c1ccco1)C1CCCCC1 | · | · | 49 | · | –
CC(C)C(c1nnnn1Cc1ccccc1)N(CCCO)Cc1cc2cc3c(cc2[nH]c1=O)OCO3 (stereo not given) | 111.1 | – | – | 93.6 | –
CCCC(=O)OCCNc1cc(SCc2ccco2)c2nonc2c1[N+](=O)[O-] | 79.7 | – | – | + | –
Cc1cccc(NC(=O)CN2C(=O)NC3(CCCC3)C2=O)n1 | · | · | – | · | –
O=C(CNc1cccc([N+](=O)[O-])c1)N/N=C/c1ccc([N+](=O)[O-])o1 | – | – | – | – | –
Nc1nnnn1/N=C/c1cc(Cl)ccc1O | – | · | – | – | 49.0
COc1ccc(-c2csc(NC(=O)CSc3nc(C)cs3)n2)cc1 | · | 3.6 | – | · | –
Oc1ccc(/C=N/NC(=S)Nc2cccnc2)cc1O | – | – | – | 1.5 | 40.3
COc1ccccc1NC(=O)C(C)OC(=O)C1CC(=O)N(c2ccc3c(c2)OCCO3)C1 (stereo not given) | – | · | – | – | –
CCOC(=O)c1c2c3c(cccc3[nH]c1=O)C(=O)c1ccccc1-2 | – | – | – | – | –
C=CCOC(=O)C1=C[C@H](c2ccc3c(c2)OCO3)C[C@H](OCCCCO)O1 | · | · | – | · | –
COc1ccc(S(=O)(=O)C(C#N)c2nc3ccccc3nc2N2CCC(C)CC2)cc1 (stereo not given) | 63.5 | · | – | 107.7 | ·
Cc1ccc(C)c2c1cc(C)c1nnc(SCC(=O)c3cccs3)n12 | – | – | – | – | –
CN(C)C(=O)CCc1ccc2c3c([nH]c2c1)[C@]1(C)[C@@H](C(=O)N2CCCCC2)C[C@H](CC(=O)NC(C)(C)C)C(=O)N1CC3 | · | · | – | · | –
Cc1cc(C)c(O)c(NC(=S)NC(=O)Cc2ccccc2)c1 | – | · | – | – | 41.8
O=C(N/N=C\c1c(O)ccc2ccccc12)c1ccc(S(=O)(=O)N2CCCCC2)cc1 | 64.5 | – | – | 53.6 | –
Fc1ccccc1CSc1ccc(-c2ccco2)nn1 | – | – | – | – | –
SMILES | eIF4H FP inh | PERK inhibitor | GRK2 inh | PABP polyA inh | PABP1 MLLE inh
O=C(c1nc2n(n1)C(c1ccc(Cl)cc1)C=C(c1ccccc1)N2)N1CCOCC1 (stereo not given) | 66 | – | – | 65 | –
Oc1cc(CNC2CCCCC2)c(O)cc1CNC1CCCCC1 | · | · | · | · | 53
COc1ccc2c(C(=O)CN3CCN(c4ccccc4)CC3)c[nH]c2c1 | 69 | – | – | 70 | –
Cc1ccccc1NC(=O)/C(C#N)=C/c1ccc(-c2ccc(Cl)c(C(=O)O)c2)o1 | – | · | – | – | –
COC(=O)c1ccc(NC(=O)c2ccc3c(c2)NC(=O)C2CCCN32)cc1 (stereo not given) | · | · | – | · | ·
N=c1c(S(=O)(=O)c2ccc(Cl)cc2)cc2c(=O)n3ccccc3nc2n1Cc1ccco1 | 73.4 | · | – | 65.1 | –
Nc1nc(-c2ccco2)c(-c2ccco2)s1 | ? | – | – | ? | 44
COC(=O)[C@@H](NC(=O)Nc1ccc(C(C)=O)cc1)C(C)C | 57 | – | – | – | –
CCc1nc2c(OCCn3cccc3)cccn2c1N(C)C(=O)c1ccc(OC)cc1 | · | · | · | · | –
